{"source": "PubChem BioAssay (NCI)", "note": "The panel holds about 83,000 compounds, 20% with a hit somewhere; the sample as a whole holds those more often.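 Each cell line was grown in a 96-well plate and treated with one concentration of compound for 48 hours. Values below 10 were considered active.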 Unmarked numbers belong to inactive results. Activity calls are given as the source filed them."}
{"tested_on": "MDA-MB-468 breast", "test": "NCI-60 one-dose screen, 48 h (100 = growth as untreated, 0 = no growth, -100 = all killed)", "conditions": "10 µM unless noted"}
{"smiles": "CCN(CC)Cc1cccc(C(=O)OC)c1", "growth": "97.2%"}
{"smiles": "CCN(CC)c1ccc(/C=N/NC(=O)c2ccc(S(C)(=O)=O)cc2)c(O)c1", "growth": "1.2% (active)"}
{"smiles": "COc1ccc(CCN=Cc2ccc(Cl)cc2)cc1OC", "growth": "117%"}
